Bioassay records: PubChem BioAssay, National Center for Advancing Translational Sciences (NCATS)
Hits are enriched below; roughly 11% of the tested compounds scored in any of these assays.
ALDH1A1 block: inhibitors of human aldehyde dehydrogenase 1A1 | Purified ALDH1A1, NADH fluorescence, propionaldehyde substrate | Potency, µM (series often up to 75.3 µM), inactives show at the highest dose activity, negative = inhibition, usual class: inhibitors | 220,000 compounds, 7.3% hits;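 note: potency is the fitted concentration of half-maximal effect; plate controls were no enzyme wells and a reference inhibitor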
Target sequence (P00352 whole entry, looked up): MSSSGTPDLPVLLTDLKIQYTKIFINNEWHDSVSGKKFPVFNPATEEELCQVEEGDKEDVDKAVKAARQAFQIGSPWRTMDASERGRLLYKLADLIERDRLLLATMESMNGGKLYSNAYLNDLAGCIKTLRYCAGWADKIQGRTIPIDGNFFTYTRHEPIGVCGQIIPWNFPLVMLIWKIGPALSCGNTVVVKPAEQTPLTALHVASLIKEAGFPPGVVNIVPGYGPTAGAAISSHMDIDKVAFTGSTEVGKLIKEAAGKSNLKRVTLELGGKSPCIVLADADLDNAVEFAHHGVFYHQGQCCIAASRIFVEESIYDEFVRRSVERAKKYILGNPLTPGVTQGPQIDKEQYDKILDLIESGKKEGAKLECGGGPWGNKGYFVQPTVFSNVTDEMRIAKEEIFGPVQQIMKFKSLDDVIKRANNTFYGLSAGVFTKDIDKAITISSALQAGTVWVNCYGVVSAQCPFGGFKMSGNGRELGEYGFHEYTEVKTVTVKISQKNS
PNC inhibitor: perinucleolar compartment assembly inhibition; 140,000 compounds, 3.1% hits; activity change (PNC), negative = inhibition, % at 10 µM; PC3M PTB-GFP, PNC prevalence imaging, 16 h; hits give low values;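 active = readout at or below -70, meaning at least 70% loss of cells showing the perinucleolar compartment, a nuclear body marking cancer cells; inconclusive = readout between -30 and a set limit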;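 note: plate controls were DMSO wells for no effect and camptothecin positive control wells for full effect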
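PC3M cells stably expressing PTB-GFP, 750–1000 cells/well, treated 16 h at 37 °C with compound (23 nl of library stock), in duplicate. After paraformaldehyde fixation and Hoechst stain, imaged at 20x; PNC prevalence scored by image analysis.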
HPGD inh: inhibitors of human 15-hydroxyprostaglandin dehydrogenase (HPGD). Potency, µM, without a hit: at the highest dose activity change, negative = inhibition, most hits filed as inhibitors. purified HPGD, NADH fluorescence kinetic, PGE2 substrate. P15428. 150,000 compounds, 4.3% hits; note: potency is the fitted concentration of half-maximal effect
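20 nM HPGD preincubated 15 min at room temperature with compound in 50 mM Tris-HCl pH 8, 0.01% Tween 20. Started with 1 mM NAD+ and 30 uM prostaglandin E2; NADH fluorescence (360/450 nm) read 5 times over 30-s intervals, last minus first.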
Numbers without * were called inactive; ! = not confirmed by another sample; [ ] = dose if it differs, or a comment. Unless noted, calls come from the whole dose curve; as a rule, active = well fitted inhibition curve with a large enough effect (not every such curve was filed as active); inconclusive = small, poorly fitted or top-dose-only effect, or another doubt; inactive = no such curve, though single readings can be large or run the other way. Unless noted, % is set by controls: 0 for no effect and ±100 for the full control effect.

Results for CN(CCCC(=O)c1cccnc1)N=O ?
ALDH1A1 block: 5%

Results for CC(=O)C1=C(O)C2C3c4c[nH]c5cccc(c45)CC3C(C)(C)N2C1=O (centres undefined) ?
ALDH1A1 block: -3%; HPGD inh: -8%

How did O[C@@H]1CCCN2C[C@@H](O)[C@@H](O)C12 (some centres undefined) do in these assays?
ALDH1A1 block: 10%

How did CC1(C)C(O)CC(O)[C@]2(C)C1CC(O)[C@]1(C)C2CC[C@@]2(C)C(c3ccoc3)CC3OC312 (some centres undefined) do in these assays?
ALDH1A1 block: inconclusive; HPGD inh: -18%

Results for O=C1Nc2ccc(Cl)cc2C(c2ccccc2)=NC1O (centres undefined) ?
ALDH1A1 block: 4%; HPGD inh: -4%

What do the screens show for `CCOc1cc(-c2c(C#N)c(=O)[nH]c3c2c(C)nn3-c2ccc(F)cc2)ccc1O`?
ALDH1A1 block: inconclusive; PNC inhibitor: 8; HPGD inh: inconclusive

How did CC(C)(OOC(C)(C)c1ccccc1)c1ccccc1 do in these assays?
ALDH1A1 block: 7%; HPGD inh: -10%

What do the screens show for `COc1ccc(C(=O)OC2C[C@H]3CC[C@@H](C2)N3C)cc1OC` (some centres undefined)?
ALDH1A1 block: -11%[20.9 µM]; HPGD inh: -2%

Results for O=P(c1ccccc1)(c1ccccc1)N1CC2(CC2)CC(O)(c2ccccc2)C1 (centres undefined) ?
ALDH1A1 block: -9%; HPGD inh: -11%

How did O=C(CSc1ncnc2c1nnn2-c1ccc(F)cc1)NCC1CCCO1 (centres undefined) do in these assays?
ALDH1A1 block: -1%; PNC inhibitor: -16; HPGD inh: inconclusive

What do the screens show for `C(#CCN1CCCCC1)COCc1ccccc1`?
ALDH1A1 block: 1%

Results for COC(=O)C12C/C=C\Cc3ccccc3[C@@H]1CNC2=O (some centres undefined) ?
ALDH1A1 block: -7%; HPGD inh: -8%

What do the screens show for `O=c1[nH]c(=O)n(Cc2ccco2)c(O)c1/C=N/N1CCCCC1`?
ALDH1A1 block: inconclusive; PNC inhibitor: inconclusive; HPGD inh: -19%

Results for O=CC=O ?
ALDH1A1 block: inconclusive; HPGD inh: -8%

How did COc1cc(OC2CCN(C(C)=O)CC2)ccc1C(=O)N1CCC(N2C(=O)OCc3ccccc32)CC1 do in these assays?
ALDH1A1 block: inconclusive; HPGD inh: -6%

How did Cc1o[nH]c(=O)c1CC(N)C(=O)O (centres undefined) do in these assays?
ALDH1A1 block: 7%; HPGD inh: -3%

How did CN1C(=O)/C(=C/c2cccn2-c2ccc3ccccc3c2)C(=O)NC1=S do in these assays?
ALDH1A1 block: inconclusive; PNC inhibitor: 5; HPGD inh: 14µM*

Results for O=[N+]([O-])c1ccccc1 ?
ALDH1A1 block: 32µM*; HPGD inh: -10%

What do the screens show for `NCC#Cc1ccccc1`?
ALDH1A1 block: -2%; HPGD inh: -7%

Results for CC1=C2[C@@H]3OC(=O)[C@@H](C)[C@@H]3CC[C@]2(C)C=CC1=O ?
ALDH1A1 block: -7%[20.9 µM]; HPGD inh: -3%

Results for O=C(c1ccc(CS(=O)(=O)c2ccccc2)o1)N1CCC2(CC1)OCCO2 ?
ALDH1A1 block: 22µM*; PNC inhibitor: 25; HPGD inh: -6%

How did Cc1cc[c]([Sb]2[O]C([C@H](O)[C@H](O)C(=O)O)[C@@H](CO)[O]2)cc1 (some centres undefined) do in these assays?
ALDH1A1 block: 3%[13.5 µM]; HPGD inh: 1%

How did CC(COc1ccccc1)N(CCCl)Cc1ccccc1 (centres undefined) do in these assays?
ALDH1A1 block: 28µM*!; PNC inhibitor: inconclusive; HPGD inh: 0%

How did Fc1ccc(NC2=NCCS2)cc1Cl do in these assays?
ALDH1A1 block: 7%; PNC inhibitor: 35; HPGD inh: 13µM*

How did O=C1NC(=O)N(CCc2ccc(F)cc2)C(=O)/C1=C/c1cccs1 do in these assays?
ALDH1A1 block: 1.4µM*

How did CCCC(=O)Nc1cc(C(=O)N2CCC3(CC2)OCCO3)ccc1S(=O)(=O)c1ccc(C)cc1 do in these assays?
ALDH1A1 block: 0%; PNC inhibitor: inconclusive; HPGD inh: -6%

How did COC(=O)[C@@]1(Cc2ccccc2)[C@H]2c3cc(C(=O)N(C)C)[nH]c3C[C@H]2CN1C(=O)c1ccccc1 do in these assays?
ALDH1A1 block: 3%; HPGD inh: -1%

What do the screens show for `CCC(=Nc1ccc(OC)cc1OC)c1c(O)n(C)c(=O)n(C)c1=O`?
ALDH1A1 block: inconclusive; PNC inhibitor: 0; HPGD inh: 35µM*

Results for C=C[C@]12CN(C)[C@H]3C1[C@@]1(C(=O)Nc4ccccc41)[C@H]1C[C@H]2[C@H]3CO1 ?
ALDH1A1 block: 6%[20.9 µM]; HPGD inh: -5%

How did Cc1ccc(N2C(=O)NC(=O)/C(=C\c3cc(C)n(-c4sc5c(c4C#N)CCCC5)c3C)C2=O)cc1 do in these assays?
ALDH1A1 block: 0.79µM*; PNC inhibitor: inconclusive; HPGD inh: 10µM*

What do the screens show for `C[C@]12CC[C@@H]3[C@@H](CCC4=CC(=O)CC[C@@H]43)[C@@H]1CC[C@@H]2OC(=O)CCc1ccccc1`?
ALDH1A1 block: 2%; HPGD inh: -8%

What do the screens show for `CN(C)C(=O)Nc1ccc(Cl)cc1`?
ALDH1A1 block: 14%; HPGD inh: -3%

What do the screens show for `O=c1[nH]c(=O)n(Cc2ccco2)c(O)c1C=NC1CC1`?
ALDH1A1 block: 14µM*; PNC inhibitor: 32; HPGD inh: -25%

What do the screens show for `CC(C)C[C@H](NC(=O)[C@H](Cc1ccccc1)NC(=O)CNC(=O)[C@H](C)NC(=O)[C@@H](N)Cc1ccc(O)cc1)C(=O)O`?
ALDH1A1 block: 3%

How did CCOP(=O)(OCC)C(NC(=O)c1ccccc1)C(Cl)(Cl)Cl (centres undefined) do in these assays?
ALDH1A1 block: -4%; PNC inhibitor: 27; HPGD inh: -10%

Results for CCCCC(CC)COC(=O)c1ccccc1C(=O)OCC(CC)CCCC (centres undefined) ?
ALDH1A1 block: 22µM*; HPGD inh: -7%

How did COc1cc(C=C2C(=O)NC(=O)NC2=O)ccc1OCc1ccc([N+](=O)[O-])cc1 do in these assays?
ALDH1A1 block: 15µM*

How did COC(=O)C(O)(c1ccc(NC(=S)NC(=O)c2ccc(Cl)cc2Cl)cc1)C(F)(F)F (centres undefined) do in these assays?
ALDH1A1 block: inconclusive; PNC inhibitor: -21; HPGD inh: -8%

What do the screens show for `C=CCOC(C)=O`?
ALDH1A1 block: -1%; HPGD inh: -8%

What do the screens show for `CN1Cc2c(ccc3c2OCO3)C2C(O)Cc3cc4c(cc3C21)OCO4` (centres undefined)?
ALDH1A1 block: 4%; HPGD inh: 1%

How did CCCCOc1nc2ccccc2c(=O)n1-c1ccccc1 do in these assays?
ALDH1A1 block: 14µM*; PNC inhibitor: inconclusive; HPGD inh: -13%

What do the screens show for `COc1ccc(C(CC(=O)N2CCC3(CC2)OCCO3)NS(=O)(=O)c2ccc(F)cc2)cc1` (centres undefined)?
ALDH1A1 block: -5%; PNC inhibitor: 19; HPGD inh: -8%

What do the screens show for `COc1ccc(CN2C(=O)NC(=O)/C(=C/c3ccc([N+](=O)[O-])s3)C2=O)cc1`?
ALDH1A1 block: 4µM*

Results for Cc1cccc(NC(=O)CSc2ccc(-c3ccco3)nn2)c1 ?
ALDH1A1 block: inconclusive; PNC inhibitor: 49; HPGD inh: inconclusive

Results for C[N+]1(C)CCc2cc3c(cc2C1C1OC(=O)c2c1ccc1c2OCO1)OCO3 (centres undefined) ?
ALDH1A1 block: -5%; HPGD inh: -11%
